Rows were chosen to be rich in hits. Some 4% of all compounds tested hit in one or more screens of this group.
HIF-2a block: HIF-2a reporter inhibitors, primary screen, luminescence, 786-0 RCC cells; inhibition, % at 18.8 µM; hit rate 0.72% among 360,000; 786-0 RCC cells HIF-2a reporter, luciferase luminescence, overnight;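 active = inhibition of the luminescence signal of 40% or more relative to plate controls, in a single-dose primary screen at 18.75 µM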
KKLEB tox: cytotoxicity in KKLEB CF airway cells, primary screen, cytotoxicity control for CF NF-kB inhibitor project, cell-based, uHTS, fluorescence assay plates. hit rate 0.36% among 360,000. activity change (cytotoxicity), % at 5 µM. KKLEB CF airway cells viability, ATPlite luminescence, overnight; active compounds read low; cells stimulated with P. aeruginosa culture filtrate;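 active = corrected activity change at or below -50% at 5 µM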
TROY signal inh: inhibitors of TROY-driven NF-kB signaling, primary screen, Q293 LMP1-TROYcd cells, NF-kB luciferase, uHTS; hit rate 0.98% among 360,000; inhibition, % at 10 µM; Q293 LMP1-TROYcd NF-kB luciferase reporter, 4 h;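 active = compounds whose plate-normalised and pattern-corrected inhibition of the luciferase reporter signal at the single screening dose is 50% or more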
Peg3 promoter: Peg3 promoter-driven luciferase inhibitors, primary screen, cell-based, HeLa, luciferase luminescence; AID 588405, 2011; inhibition, % at 20 µM; HeLa PEG-Prom luciferase reporter, overnight; hit rate 1.7% among 360,000;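 active = inhibition of at least 50% at 20 µM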
CF NFkB block: inhibitors of PAF-induced NF-kB signaling, primary screen, cell-based, GFP fluorescence, uHTS; KKLEB NF-kB-GFP reporter, GFP fluorescence overnight; inhibition, % at 5 µM; hit rate 0.86% among 360,000;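 active = at least 50% inhibition at 5 µM, scaled per plate between neutral and stimulator controls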;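 also: PAF is a Pseudomonas aeruginosa culture filtrate used as stimulus; plate controls were PAF-stimulated DMSO wells for no effect and unstimulated DMSO wells for full effect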
TWEAK-Fn14 inh: inhibitors of TWEAK-Fn14 signaling, primary screen, luciferase reporter cells, uHTS; TWEAK-stimulated Fn14 reporter cells, luciferase luminescence, 8 h; inhibition, % at 10 µM; hit rate 2% among 360,000; in the data active = inhibition above about 50%
CF NFkB inh conf: inhibitors of PAF-induced NF-kB signaling, retest, confirmation, cell-based, GFP fluorescence, single concentration; KKLEB CF airway cells, overnight; inhibition, % at 5 µM; AID 602472, 2012; hit rate 64% among 1,300; shares compounds with CF NFkB block; in the data active = inhibition above about 40%;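 also: stimulus PAF is a Pseudomonas aeruginosa filtrate and not platelet activating factor; plate controls were DMSO wells with stimulus for no effect and unstimulated DMSO wells for full effect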
* hit, by the source's call; · = not tested or not shown; ! = repeats disagree.

SMILES | HIF-2a block | KKLEB tox | TROY signal inh | Peg3 promoter | CF NFkB block | TWEAK-Fn14 inh | CF NFkB inh conf
CC(C)C1C(=O)N(Cc2cn(CCC3OCCO3)nn2)CCS(=O)(=O)N1Cc1ccc(-c2ccncc2)cc1 (stereo not drawn) | 9.7 | -6.1 | 8.2 | -13.8 | -4.5 | 1.6 | ·
C/C(=N/NC(=O)c1cc(-c2cccc([N+](=O)[O-])c2)n[nH]1)c1cccc(O)c1 | 13.8 | -12.2 | -11.7 | 12.3 | 56.6* | -32.5 | 36.8
CCOC(=O)C1CCN(C(=O)/C=C/c2ccc(OC)cc2)CC1 | -81.7 | 5.2 | -30.6 | -244.7 | -17.2 | -14.8 | ·
FC(F)(F)c1cc(Cl)c2nc(-c3ccco3)c(Cc3ccccc3C(F)(F)F)n2c1 | 21.2 | · | -2.9 | · | · | 5.9 | ·
Cc1cc(NC(=O)c2ccc(Cl)cc2)c(C)cc1O | -94.3 | 7.6 | -48.8 | -91.0 | -4.0 | -7.8 | ·
Cc1cc(C)n(C(=O)/C(C#N)=N\Nc2ccccc2[N+](=O)[O-])n1 | 7.3 | 2.9 | 1.2 | 13.9 | -18.7 | 13.8 | ·
O=C(Nc1ccc(N2CCN(C(=O)c3ccccc3F)CC2)cc1)c1cncc(Br)c1 | 20.0 | -1.4 | 64.1* | 8.1 | 68.9* | 63.8* | 76.3*
Cc1ccc2nc(C(F)(F)F)c(C#N)c(N)c2c1 | -31.0 | -11.8 | 53.2* | 100.8* | 83.2* | 64.4* | 99.6*
COCCOC1CCN(C(=O)C2CCC(=O)N(CCc3ccc(OC)cc3)C2)CC1 (stereo not drawn) | -5.1 | 2.1 | -9.3 | -17.1 | -2.4 | -4.8 | ·
ON=C1c2ccccc2-c2ccccc21 | -12.0 | 3.5 | 2.9 | -76.9 | 62.3* | 13.6 | 52.8*
Cc1ccc(S(=O)(=O)/N=C(\c2ccccc2)N(C)S(=O)(=O)c2ccccc2)cc1 | 6.3 | 2.0 | 6.1 | 15.4 | 10.9 | 3.8 | ·
CN(c1ncnc(N)c1[N+](=O)[O-])C1CCS(=O)(=O)C1 (stereo not drawn) | 7.9 | -13.5 | 25.1 | -2.8 | 51.1* | 49.6 | 60.6*
COc1cccc(-c2cnc3c(NC=O)cc(-c4ccc(OC)cc4OC)cn23)c1 | -9.7 | -40.0 | 11.7 | -11.3 | 63.2* | 20.6 | 76.0*
CC(=O)C1=C(c2cccc([N+](=O)[O-])c2)N(C(C)=O)n2c(C)nnc2S1 | -121.2 | -39.6 | -5.3 | -88.5 | 51.8* | 59.9* | 22.0
CN(CC(=O)O/N=C(\N)c1ccccn1)S(=O)(=O)c1cc(Cl)ccc1Cl | -29.9 | -4.3 | 5.2 | 3.1 | 6.7 | -28.6 | ·
COc1ccc2[nH]c3c(c2c1)CC(C)NC3=O (stereo not drawn) | 13.5 | -5.8 | 49.8 | 2.0 | 60.8* | 71.4* | 70.6*
CCCCCCCCCCCC(=O)c1c(O)cccc1O | 8.1 | -11.7 | 15.5 | 25.6 | 71.4* | -11.1 | 41.5*
CCOC(=O)N1CCc2c(sc(NC(=O)CN3CCOCC3)c2C(=O)Nc2ccccc2)C1 | 18.2 | -8.8 | 5.8 | 23.7 | 56.7* | 23.4 | -0.8
COc1ccc(C(=O)NCC(c2ccccc2)c2ccccc2)cc1S(=O)(=O)N1CCOCC1 | 11.4 | -16.7 | 0.5 | 2.8 | -20.6 | 21.3 | ·
Cc1ccc2cc(CN(Cc3ccco3)C(=O)c3ccccc3)c(=O)[nH]c2c1C | -6.5 | -7.8 | -13.7 | 0.2 | 8.5 | -10.9 | ·
O=C1OC(c2ccccc2)(c2cc(Br)ccc2O)c2ccccc21 (stereo not drawn) | 31.5 | -20.3 | 74.3* | 104.2* | 74.6* | 55.9* | 49.5*
CCN1C[C@@H]2[C@@H]3C(=O)N(C)C(=O)[C@@H]3[C@](C)(C1=O)N2C(=O)c1ccc(C)cc1 | 8.5 | 7.8 | -6.0 | -8.2 | -23.1 | -16.9 | ·
COc1ccccc1Cn1c(C)c(C(=O)NCCC#N)sc1=O | -6.7 | -28.9 | 28.1 | -3.2 | 11.2 | 3.1 | ·
COc1ccccc1-c1nnc2sc(-c3cnccn3)nn12 | -9.0 | 0.2 | -3.1 | 15.6 | -6.7 | -4.7 | ·
Cc1cc(NC(=O)c2ccc(C#N)cc2)on1 | -41.3 | 7.0 | 5.0 | -38.0 | -3.6 | -2.6 | ·
SMILES | HIF-2a block | KKLEB tox | TROY signal inh | Peg3 promoter | CF NFkB block | TWEAK-Fn14 inh | CF NFkB inh conf
C[C@@H]1C[C@H]2[C@@H]3CCC4=CC(=O)C=C[C@]4(C)[C@@]3(Cl)[C@@H](O)C[C@]2(C)[C@@]1(OC(=O)c1ccco1)C(=O)CCl | 24.8 | 22.4 | 34.0 | 67.8* | 88.9* | 7.4 | 28.7
CC(C)c1ccc(NC(=O)Nc2nc(C(N)CCc3ccccc3)cs2)cc1 (stereo not drawn) | 23.4 | -44.4 | 8.4 | 98.4* | 54.3* | -1.3 | 12.2
COc1ccc2[nH]c3nc(SCC(=O)NNC(=O)c4ccc(OC)c(OC)c4)nnc3c2c1 | -8.9 | 15.7 | -34.4 | 6.0 | -6.5 | -8.5 | ·
CC(=O)N1CC(=O)N=C1SCC(=O)Nc1nc(C)c(-c2ccccc2)s1 | -90.8 | 19.8 | -16.9 | -47.4 | 50.9* | -4.6 | 60.2*
CCC(=NCCc1c(C)[nH]c2ccc(C)cc12)C1=C(O)CC(c2ccccc2)CC1=O (stereo not drawn) | 28.5 | -20.5 | 25.1 | 21.6 | 57.3* | 31.3 | 77.7*
CCCc1nc(Cl)c(C#N)c2c1CCCC2 | 18.0 | -12.5 | 14.7 | -5.7 | 68.3* | 44.4 | 75.9*
C[C@@H]1CN([C@H](C)CO)C(=O)c2cc(NC(=O)Nc3ccc(C(F)(F)F)cc3)ccc2O[C@H]1CN(C)S(=O)(=O)c1ccccc1 | 21.5 | 14.2 | 29.3 | 12.2 | 56.9* | 55.0* | 56.8*
CCOc1cccc2sc(NC(=O)CCS(=O)(=O)c3ccccc3)nc12 | -57.4 | -18.8 | -1.2 | 52.6* | 58.9* | 4.4 | 26.3
CC(=O)c1sc(NC(=O)CCS(=O)(=O)c2ccc(C)cc2)nc1C | 12.6 | -14.9 | -14.7 | 10.0 | 56.5* | 3.3 | 38.2
Cc1csc(CNc2ncnc3ccc(-c4ccc5c(c4)OCO5)cc23)c1 | 15.1 | 1.6 | 3.9 | 12.5 | 20.1 | 17.0 | ·
Brc1cccc(CSc2nnc(-c3ccncc3)o2)c1 | -8.9 | 10.0 | 24.4 | -2.9 | 59.1* | 62.5* | 69.0*
O=c1cc(CCl)[nH]c2nc3ccccc3n12 | -8.9 | 14.7 | 10.9 | 13.0 | -11.3 | 20.7 | ·
COc1ccc(C(=O)CN2CCN(c3ccc(F)cc3)CC2)cc1 | 1.7 | -6.5 | -9.9 | -5.7 | -12.5 | 5.8 | ·
